# Reference: PubChem BioAssay AID1224853 (National Center for Advancing Translational Sciences (NCATS), 2016)
# Results filed as inconclusive are left out. Entries that show only a call come without a potency. Active and inactive are the calls of the source. Calls come from the whole dose curve; as a rule, active = well fitted inhibition curve with a large enough effect; inconclusive = small, poorly fitted or top-dose-only effect; inactive = no such curve, though single readings can be large or run the other way.
# Test: Confirmation assay for measurement of the activity of small molecule inhibitors on Zika virus induced Caspase-3 activity in human astrocytoma cells
# Conditions: SNB-19 ZIKV-induced caspase-3/7, luminescence, 6 h; series mostly up to 46.1 µM
# From the text: National Center for Advancing Translational Sciences [NCATS] Johns Hopkins University School of Medicine Florida State University Assay Overview: Increase in the Caspase-3 activity indicates an activation of apoptosis cell death pathway caused by Zika virus infection in certain types of neuronal cells including human neural progenitor cells (hNPCs), astrocytes, and astrocytoma cell line (SNB-19). This cell-based caspase-3 activity assay measures the increased caspase-3 activity in the astrocytoma cell line (SNB-19) after a 6-hour Zika virus infection with a luminescence readout. A decrease in the luminescence signal in this assay by small molecule treatment indicates an inhibitory effect of that small molecule on the Zika virus induced caspase-3 activity that may correlate with its effect on reduction of Zika virus caused cell death.
# Assay Protocol Summary: The medium for SNB-19 cells is composed of RPMI 1640 (ATCC, Cat.# 30-2001), 10% fetal bovine serum (FBS) (GE healthcare Life Sciences, Cat.# SH30071.03), and 1% Pen/Strep (Gibco, Cat.# 15140-122). A Caspase-Glo 3/7 assay kit (catalog number G8092; Promega, Madison, WI) was used to detect caspase-3 activity induced by Zika virus infection in human cells. The reagent mixture was reconstituted as described in the protocol from the manufacturer. Polystyrene tissue culture treated and PDL coated white plates were obtained from Greiner Bio-One (Monroe, NC). Cells were seeded in 384- or 1536-well assay plates and cultured at 37 C with 5% CO2 for 16 to 20 hours. The typical cell seeding density in the 1536-well plate assay is 250 cells/well in 3ul medium for SNB-19 cells in tissue culture treated plates. Compounds were added to cells and incubated for one hour before addition of ZIKV solution to cells (2 FFU/cell). After incubation at 37 C with 5% CO2 for 6 hours, the reagent mixture of Caspase-Glo 3/7 assay kit was added to each well, followed by incubation at room temperature for 30 minutes. The luminescence intensity of the assay plates was measured using a ViewLux plate reader (PerkinElmer). Data were normalized by using the cell-containing wells without ZIKV as a negative control (0% induction of caspase 3/7 activity) and wells containing ZIKV infected cells (Caspase-3 activity induced) as a positive control (100% induction of caspase 3 activity). The percentage inhibitions of the increased Caspase-3 activity by small molecule inhibitors were then calculated.
row,SMILES,Potency
1,CC(C(=O)O)c1ccc(C(=O)c2cccs2)cc1 (stereo not given),17.3 µM (active)
2,CC(C)(C)COc1ccc(-n2cc(C(=O)O)cn2)cc1C#N,25.1 µM (active)
3,COc1ccc(NC(=O)/C=C/c2ccc(Cl)cc2)cc1,3.46 µM (active)
4,O=C1C(Cl)=C(NCCN2CCOCC2)C(=O)c2ncccc21,5.48 µM (active)
5,O=C1NC(=O)C(=Cc2ccc(-c3ccc(F)cc3)o2)S1,13.8 µM (active)
6,Nc1ccc(O)c(C(=O)O)c1,inactive
7,CC[C@]1(O)C[C@H]2CN(CCc3c([nH]c4ccccc34)[C@@](C(=O)OC)(c3cc4c(cc3OC)N(C=O)[C@H]3[C@@](O)(C(=O)OC)[C@H](OC(C)=O)[C@]5(CC)C=CCN6CC[C@]43[C@@H]65)C2)C1,inactive
8,COc1cc2nc(-c3ccc(N4CCN(C)CC4)cc3)nc(NCCN3CCOCC3)c2cc1OC,inactive
9,CC(=NNC(=S)N1CCC1)c1ccccn1,inactive
10,CC(C(=O)O)c1ccc2c(c1)[nH]c1ccc(Cl)cc12 (stereo not given),inactive
11,O=C(Nc1ncc([N+](=O)[O-])s1)c1cccs1,1.73 µM (active)
12,O[C@@H](COc1cccc2ncccc12)CN1CCN(C2c3ccccc3[C@@H]3[C@H](c4ccccc42)C3(F)F)CC1 (stereo not given in full),inactive
13,O=C(Nc1ccc([N+](=O)[O-])cc1Cl)c1cc(Cl)ccc1O,1.95 µM (active)
14,CCN1CCC(n2cc(CNc3cc(Cl)c4ncc(C#N)c(Nc5ccc(F)c(Cl)c5)c4c3)nn2)CC1,inactive
15,C=CCCCCCCCCC(=O)O,inactive
16,COc1ccc(-c2coc3cc(O)ccc3c2=O)cc1,15.5 µM (active)
17,CC(C)(C)OC(=O)CN(Cc1ccc(Cl)cc1)Cc1ccc([N+](=O)[O-])s1,inactive
18,CC(C)Oc1ccc2c(=O)c(-c3ccccc3)coc2c1,12.3 µM (active)
19,CCCCCNC(=O)N1CCC(CN(Cc2ccc(Cl)cc2)Cc2ccc([N+](=O)[O-])s2)C1 (stereo not given),inactive
20,CCN1/C(=C/C=C/c2sc3ccccc3[n+]2CC)Sc2ccccc21,inactive

row,SMILES,Potency
1,CCCS(=O)c1ccc2nc(NC(=O)OC)[nH]c2c1 (stereo not given),21.8 µM (active)
2,O=C(C=CC=Cc1ccc2c(c1)OCO2)N1CCCCC1,19.5 µM (active)
3,NC(N)=NN=C(/C=C/c1ccc([N+](=O)[O-])o1)/C=C/c1ccc([N+](=O)[O-])o1,inactive
4,CCC(C(=O)O)c1ccc(N2Cc3ccccc3C2=O)cc1 (stereo not given),6.9 µM (active)
5,COc1cccc(-c2cc(=O)c3ccccc3o2)c1N,7.74 µM (active)
6,COc1ccnc2c1CCCCC2S(=O)c1nc2ccccc2[nH]1 (stereo not given),inactive
7,O=C(c1ccccc1)c1ccc2n1CCC2C(=O)O (stereo not given),17.3 µM (active)
8,Nc1ccc(N=Nc2ccccc2)c(N)n1,12.3 µM (active)
9,CO[C@H]1C(=O)[C@]2(C)[C@@H](OC)C[C@H]3OC[C@@]3(OC(C)=O)[C@H]2[C@H](OC(=O)c2ccccc2)[C@]2(O)C[C@H](OC(=O)[C@H](O)[C@@H](NC(=O)OC(C)(C)C)c3ccccc3)C(C)=C1C2(C)C,inactive
10,Cc1ccc(O)c(-n2nc3ccccc3n2)c1,7.74 µM (active)
11,CN(C)c1ccc(C(=C2C=CC(=[N+](C)C)C=C2)c2ccccc2)cc1,inactive
12,Cc1[nH]c(C=C2C(=O)Nc3ccccc32)c(C)c1CCC(=O)O,inactive
13,CC[C@@]1(O)C[C@H](O[C@H]2C[C@H](N(C)C)[C@H](O[C@H]3C[C@H](O)[C@H](O[C@H]4CCC(=O)[C@H](C)O4)[C@H](C)O3)[C@H](C)O2)c2c(cc3c(c2O)C(=O)c2c(O)cccc2C3=O)[C@@H]1C(=O)OC,inactive
14,Oc1cc(O)cc(/C=C/c2ccc(O)c(O)c2)c1,6.15 µM (active)
15,CCCCCCCC/C=C/C(=O)O,inactive
16,NC1CCC(Nc2nc(Nc3ccc(C(=O)N4CCCCC4)cc3)c3ncn(-c4cccc(F)c4)c3n2)CC1 (stereo not given),inactive
17,c1ccc(CCNc2nc(-c3ccccc3)cs2)cc1,15.5 µM (active)
18,C/C(=N\O)c1ccc(OCC(=O)N2CCCCC2)cc1,8.69 µM (active)
19,CCCCCCCCCCCC(=O)[O][Sn]([CH2]CCC)([CH2]CCC)[O]C(=O)CCCCCCCCCCC,inactive
20,Cc1cc(O)c2c(c1)C(=O)c1cc(O)cc(O)c1C2=O,4.89 µM (active)
